Reference: PubChem BioAssay (EPA / NIEHS)
Calls of active or inactive are those of the source. How the source made its calls: active means hit-call score of the fitted dose curve at least 0.9, where 1 is the maximum; inactive means score below 0.9.

Legend:
[1] = BSK_hDFCGF_SRB: Viability Assessment in the BioMAP Diversity Plus: hDFCGF Assay (AID 2283061); conditions: primary human foreskin fibroblasts;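 further: cells exposed to compound for 24 h before the read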
Procedure, shortened: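 Viability was read as total protein: after 10% TCA fixation, wells were stained with 0.1% sulforhodamine B and read at 560 nm. Primary human foreskin fibroblasts were dosed for 24 h, with bidirectional fitting versus DMSO.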

[2] = read-out: TIMP metallopeptidase inhibitor 1 (TIMP1), TIMP1 (gene 7076); experiment: BSK_hDFCGF_TIMP1: BioMAP Diversity Plus: hDFCGF Assay for TIMP metallopeptidase inhibitor 1 (TIMP1) Biomarker Activity (AID 2283062); conditions: primary human foreskin fibroblasts; actives raise or lower the signal
Procedure, shortened: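 TIMP-1 measured by ELISA 24 h after chemical dosing of primary human skin fibroblasts, with gain or loss fitted relative to DMSO. Parallel SRB staining (560 nm) monitored overt cytotoxicity.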

[3] = read-out: Monokine induced gamma interferon (MIG), CXCL9 (gene 4283); experiment: BSK_hDFCGF_MIG: BioMAP Diversity Plus: hDFCGF Assay for Monokine induced gamma interferon (MIG) Biomarker Activity (AID 2283063); conditions: primary human foreskin fibroblasts; actives raise or lower the signal
Procedure, shortened: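 Human primary foreskin fibroblasts in the hDFCGF system, exposed to test chemical for 24 h; MIG measured by ELISA. Bidirectional curve fitting against DMSO negative control as activity baseline.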

[4] = read-out: Matrix Metallopeptidase 1 (MMP1), MMP1 (gene 4312); experiment: BSK_hDFCGF_MMP1: BioMAP Diversity Plus: hDFCGF Assay for Matrix Metallopeptidase 1 (MMP1) Biomarker Activity (AID 2283064); conditions: primary human foreskin fibroblasts; actives raise or lower the signal
Procedure, shortened: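 ELISA read-out of MMP1 from human foreskin fibroblasts (primary skin cells), 24 h post-dose. Gain or loss of signal was fitted bidirectionally versus DMSO negative control; cytotoxicity was checked by SRB in parallel cultures.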

[5] = read-out: Vascular cell adhesion molecule 1 (VCAM1), VCAM1 (gene 7412); experiment: BSK_hDFCGF_VCAM1: BioMAP Diversity Plus: hDFCGF Assay for Vascular cell adhesion molecule 1 (VCAM1) Biomarker Activity (AID 2283065); conditions: primary human foreskin fibroblasts; actives raise or lower the signal;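 on AC50: VCAM-1 protein level quantified by ELISA after 24 h chemical exposure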
Procedure, shortened: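 ELISA readout of VCAM-1 on human dermal fibroblast primary cultures, 24 h after chemical exposure. Gain or loss of signal fitted in both directions against DMSO baseline.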

[6] = read-out: Plasminogen activator inhibitor-1 (PAI1), SERPINE1 (gene 5054); experiment: BSK_hDFCGF_PAI1: BioMAP Diversity Plus: hDFCGF Assay for Plasminogen activator inhibitor-1 (PAI1) Biomarker Activity (AID 2283066); conditions: primary human foreskin fibroblasts; actives raise or lower the signal
Procedure, shortened: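 ELISA readout of PAI-1 from primary human skin fibroblast cultures, 24 h after compound addition. Gain or loss of signal was fitted bidirectionally against DMSO baseline.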

[7] = read-out: Intercellular Adhesion Molecule 1 (ICAM1), ICAM1 (gene 3383); experiment: BSK_KF3CT_ICAM1: BioMAP Diversity Plus: KF3CT Assay for Intercellular Adhesion Molecule 1 (ICAM1) Biomarker Activity (AID 2283067); conditions: primary human keratinocytes with fibroblasts; actives raise or lower the signal
Procedure, shortened: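 Cell-surface ICAM-1 was measured by ELISA 24 h after dosing primary human skin keratinocytes co-cultured with fibroblasts. Parallel SRB staining tracked overt cytotoxicity. Gain or loss of signal was fitted relative to DMSO.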

[8] = read-out: Interferon-gamma inducible Protein 10 (IP10), CXCL10 (gene 3627); experiment: BSK_KF3CT_IP10: BioMAP Diversity Plus: KF3CT Assay for Interferon-gamma inducible Protein 10 (IP10) Biomarker Activity (AID 2283068); conditions: primary human keratinocytes with fibroblasts; actives raise or lower the signal
Procedure, shortened: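 In a primary skin co-culture of keratinocytes and fibroblasts, IP-10 is quantified by ELISA at 24 h after dosing. SRB staining of parallel wells monitors overt toxicity. Curves are fitted both directions against DMSO.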

[9] = BSK_KF3CT_SRB: Viability Assessment in the BioMAP Diversity Plus: KF3CT Assay (AID 2283069); conditions: primary human keratinocytes with fibroblasts;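 further: total protein by sulforhodamine B staining as a cytotoxicity measure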
Procedure, shortened: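 SRB read-out at 560 nm (0.1% stain, TCA-fixed cells) gauges overt cytotoxicity in a human skin keratinocyte–fibroblast co-culture 24 h post-dosing. Signal change was fitted bidirectionally relative to DMSO control.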

[10] = read-out: Interleukin-1 alpha (IL1a), IL1A (gene 3552); experiment: BSK_KF3CT_IL1a: BioMAP Diversity Plus: KF3CT Assay for Interleukin-1 alpha (IL1a) Biomarker Activity (AID 2283070); conditions: primary human keratinocytes with fibroblasts; actives raise or lower the signal
Procedure, shortened: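 Primary skin co-culture (keratinocytes, foreskin fibroblasts), 24 h exposure; ELISA for IL-1a; bidirectional curve fit vs DMSO.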

[11] = read-out: TIMP metallopeptidase inhibitor 2 (TIMP2), TIMP2 (gene 7077); experiment: BSK_KF3CT_TIMP2: BioMAP Diversity Plus: KF3CT Assay for TIMP metallopeptidase inhibitor 2 (TIMP2) Biomarker Activity (AID 2283071); conditions: primary human keratinocytes with fibroblasts; actives raise or lower the signal
Procedure, shortened: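 ELISA readout of TIMP-2 in keratinocyte plus foreskin fibroblast co-cultures (human skin primary cells), 24 h post-dose. Gain or loss of signal fitted relative to DMSO.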

[12] = read-out: Transforming growth factor beta 1 (TGFb1), TGFB1 (gene 7040); experiment: BSK_KF3CT_TGFb1: BioMAP Diversity Plus: KF3CT Assay for Transforming growth factor beta 1 (TGFb1) Biomarker Activity (AID 2283072); conditions: primary human keratinocytes with fibroblasts; actives raise or lower the signal
Procedure, shortened: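 Read-out: ELISA for TGF-b1 in keratinocyte/foreskin fibroblast human skin co-culture, 24 h after dosing; bidirectional curve fit vs DMSO baseline; gain or loss of signal scored.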

[13] = read-out: C-C motif chemokine 2 (Homo sapiens) (UniProt P13500); experiment: BSK_KF3CT_MCP1: BioMAP Diversity Plus: KF3CT Assay for Monocyte Chemoattractant Protein 1 (MCP1/CCL2) Biomarker Activity (AID 2283073); conditions: primary human keratinocytes with fibroblasts; actives raise or lower the signal
Procedure, shortened: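 ELISA read-out of MCP-1, 24 h post-dose, in primary human skin keratinocytes co-cultured with fibroblasts. Parallel SRB staining monitors cytotoxicity; changes fitted both directions relative to DMSO.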

[14] = read-out: Matrix Metallopeptidase 9 (MMP9), MMP9 (gene 4318); experiment: BSK_KF3CT_MMP9: BioMAP Diversity Plus: KF3CT Assay for Matrix Metallopeptidase 9 (MMP9) Biomarker Activity (AID 2283074); conditions: primary human keratinocytes with fibroblasts; actives raise or lower the signal
Procedure, shortened: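 ELISA read-out of MMP-9 at 24 h post-dosing in a co-culture of human skin keratinocytes and foreskin fibroblasts. Gain or loss of signal was fitted in both directions against DMSO.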

[15] = read-out: urokinase plasminogen activator (uPA), PLAU (gene 5328); experiment: BSK_KF3CT_uPA: BioMAP Diversity Plus: KF3CT Assay for urokinase plasminogen activator (uPA) Biomarker Activity (AID 2283075); conditions: primary human keratinocytes with fibroblasts; actives raise or lower the signal
Procedure, shortened: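 Skin co-culture (keratinocytes + foreskin fibroblasts), human primary; 24 h post-dose; uPA by ELISA; gain/loss fit vs DMSO baseline.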

CD40, CD40 (gene 958) = experiment: BSK_LPS_CD40: BioMAP Diversity Plus: LPS Assay for CD40 Biomarker Activity (AID 2283076); conditions: primary human HUVEC with PBMC; actives raise or lower the signal
Procedure, shortened: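 In the LPS system of human endothelial cells with peripheral blood mononuclear cells, CD40 levels were read by ELISA 24 h post-treatment. Signal changes in either direction were fitted against the DMSO baseline, with parallel SRB protein staining.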

[16] = read-out: E-selectin (Homo sapiens) (UniProt P16581); experiment: BSK_LPS_Eselectin: BioMAP Diversity Plus: LPS Assay for Eselectin Biomarker Activity (AID 2283077); conditions: primary human HUVEC with PBMC; actives raise or lower the signal
Procedure, shortened: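 E-selectin ELISA on LPS-stimulated endothelial cell/PBMC co-cultures, read 24 h post-treatment; gains and losses fitted against DMSO. Parallel SRB staining (0.1% SRB after 10% TCA fixation, 560 nm) flags overt cytotoxicity.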

[17] = read-out: Interleukin-8 (IL8), CXCL8 (gene 3576); experiment: BSK_LPS_IL8: BioMAP Diversity Plus: LPS Assay for Interleukin-8 (IL8) Biomarker Activity (AID 2283078); conditions: primary human HUVEC with PBMC; actives raise or lower the signal
Procedure, shortened: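 ELISA read-out of IL-8 after 24 h chemical treatment of LPS-activated endothelial/PBMC human primary co-cultures. Changes either up or down relative to DMSO; overt cytotoxicity checked by sulforhodamine B staining in parallel wells.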

[18] = read-out: Interleukin-1 alpha (IL1a), IL1A (gene 3552); experiment: BSK_LPS_IL1a: BioMAP Diversity Plus: LPS Assay for Interleukin-1 alpha (IL1a) Biomarker Activity (AID 2283080); conditions: primary human HUVEC with PBMC; actives raise or lower the signal
Procedure, shortened: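 Readout is IL-1a level by ELISA, 24 h post-dose, fitted as gain or loss relative to DMSO. System: LPS-activated human primary co-culture of vascular endothelium and peripheral blood mononuclear cells, with parallel SRB total-protein cytotoxicity.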

[19] = BSK_LPS_SRB: Viability Assessment in the BioMAP Diversity Plus: LPS Assay (AID 2283079); conditions: primary human HUVEC with PBMC;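 further: total protein by sulforhodamine B absorbance as a cytotoxicity measure; measured one day after compound addition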
Procedure, shortened: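 SRB viability endpoint: cells fixed with 10% TCA, stained with 0.1% SRB, read at 560 nm, 24 h post-dose. HUVEC/PBMC co-culture; signal change in either direction scored relative to DMSO.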

Measured: AC50

E-selectin (Homo sapiens), sequence (P16581 whole entry, looked up): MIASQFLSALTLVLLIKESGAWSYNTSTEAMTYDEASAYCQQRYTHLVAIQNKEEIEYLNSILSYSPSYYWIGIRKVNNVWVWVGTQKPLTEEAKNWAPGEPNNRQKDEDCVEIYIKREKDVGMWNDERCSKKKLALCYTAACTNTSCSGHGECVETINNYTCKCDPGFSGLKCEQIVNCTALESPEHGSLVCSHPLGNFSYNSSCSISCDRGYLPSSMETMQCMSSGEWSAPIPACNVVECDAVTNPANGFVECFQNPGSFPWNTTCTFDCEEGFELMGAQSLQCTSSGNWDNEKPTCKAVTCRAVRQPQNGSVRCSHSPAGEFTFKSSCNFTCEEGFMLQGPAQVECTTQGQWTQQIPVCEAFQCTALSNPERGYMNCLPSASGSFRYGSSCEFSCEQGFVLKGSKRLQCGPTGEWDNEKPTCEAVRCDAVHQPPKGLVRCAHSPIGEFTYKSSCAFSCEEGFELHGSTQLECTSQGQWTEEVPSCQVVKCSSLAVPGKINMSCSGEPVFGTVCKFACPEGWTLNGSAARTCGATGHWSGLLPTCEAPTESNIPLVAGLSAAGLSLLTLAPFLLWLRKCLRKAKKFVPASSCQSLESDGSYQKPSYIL

COC(=O)CCC(=O)OC
not listed: [19]
inactive: all other assays above

O=Cc1ccccc1C=O
not listed: [19]
inactive: all other assays above

CCCCCCCCCC[N+](C)(C)[O-]
active: [11] 0.0209 µM
inactive: all other assays above

CCCCCCCC(=O)OC
not listed: [19]
inactive: all other assays above

CN(C)C(=O)NC1(c2ccccc2)CCN(CCC[C@]2(c3ccc(Cl)c(Cl)c3)CCCN(C(=O)c3ccccc3)C2)CC1
active: [17] 8.1 µM
not listed: [19]
inactive: all other assays above

CC(=O)O[C@]1(C(C)=O)CC[C@H]2[C@@H]3C=C(Cl)C4=CC(=O)[C@@H]5C[C@@H]5[C@]4(C)[C@H]3CC[C@@]21C
active: [6] 1.74 µM | CD40, CD40 (gene 958) 31.5 µM
not listed: [8] | [19]
inactive: all other assays above

Cc1cn([C@H]2C=C[C@@H](CO)O2)c(=O)[nH]c1=O
not listed: [19]
inactive: all other assays above

CCCCCCC(C=O)=Cc1ccccc1
active: [1] 31.5 µM | [5] 32 µM | [8] 30.5 µM | [17] 30.2 µM | [18] 33.6 µM
not listed: [4] | [19]
inactive: all other assays above
